This excerpt belongs to a sample that is enriched for hits.
Tgondii IFNg: inhibitors of Toxoplasma gondii growth with IFN-gamma; Toxoplasma gondii growth in IFN-gamma-treated host cells; active compounds read low; activity change, negative = inhibition, % (no concentration beside the values); 69,000 compounds, 3.8% hits; AID 1259416; in the data active = activity change below about -70%, passing the limit was not always enough;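 note: host cells are HeLa cells infected with Toxoplasma gondii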
A number is an active result; . = inactive.

SMILES	Tgondii IFNg
CCc1nc(CN2CCc3onc(-c4cccc5ccccc45)c3C2)c(C)[nH]1	.
C=C1/C(=C\C=C2\CCC[C@]3(C)[C@@H]([C@H](C)CCCC(C)C)CC[C@@H]23)C[C@@H](O)C[C@@H]1O	.
O=C(c1ncn2c1CNS(=O)(=O)c1ccccc1-2)N1CCCCCC1	.
CC(=O)N(c1ccc(NS(=O)(=O)c2cccs2)cn1)S(=O)(=O)c1cccs1	-102
CCOC1CC2(CCN(C(=O)Cc3cccc(F)c3)CC2)C1	.
CC(c1ccc(-c2nnnn2-c2ccccc2)cc1)N1CCOCC1 (centres undefined)	.
CCC(=O)O[C@]1(C(=O)CO)CC[C@H]2[C@@H]3CCC4=CC(=O)CC[C@]4(C)[C@H]3CC[C@@]21C	.
CCCN(CC#Cc1ccccc1)C(=O)c1cccn1C	.
CCc1cccc(-n2c(CNC)n[nH]c2=O)c1	.
CN(Cc1ccccn1)C(=O)c1nn(C)c2c1CN(Cc1ccco1)C2	.
COc1cccc(OC)c1C(=O)NCCc1sc(-c2cccc(F)c2)nc1C	.
c1cnc(NC2CCN(c3ncnc4c3CCNC4)CC2)nc1	.
CC(C)Cc1cc(C(=O)N2CC[C@@H](c3ccc(F)cc3)[C@H](O)C2)nc(N)n1	.
N#CCCN(Cc1cccs1)S(=O)(=O)c1ccc2c(c1)CCO2	-91
Cc1ccc(CNC(=O)Nc2ccc(-c3nc(-c4ccccc4)co3)cc2)cc1	.
CN(C)C(=O)N1CCN(C)C(c2nnc3ccc(C(=O)Nc4cccc(F)c4)cn23)C1 (centres undefined)	.
CC(C)NC(=O)N1Cc2ccnn2CC(COc2cccnc2)C1 (centres undefined)	.
CC(=O)c1ccc2c(c1)[C@@H]1C=CC[C@@H]1[C@H](c1cc3c(cc1Br)OCO3)N2	-75
CC1CCN(S(=O)(=O)c2ccc3c(c2)CCC(=O)N3CC(=O)Nc2cccc3c2CCCC3)CC1	.
COCCn1c(C)cc2cc(NC(=O)C(C)(C)n3cncn3)ccc21	.
Cc1nc(-c2cnccn2)sc1C(=O)Nc1ccc(N2CCOCC2)cc1	.
COC(=O)c1c(NCCc2c[nH]c3ccccc23)c2ccccc2[nH]c1=O	-89.1
O=C(Nc1ccc2c(c1)OCCO2)c1csc(-c2cccc3c2CCO3)n1	.
Cc1nc(C2CCN(CC(=O)Nc3ccc(F)cc3)CC2)ncc1C(=O)Nc1ccccc1	.
O=C(Nc1ccc2c3c(cccc13)CC2)c1cccnc1Cl	.
SMILES	Tgondii IFNg
Cc1ccc2c(c1)cc(S(=O)(=O)c1ccccc1)c(=O)n2CC(=O)NCc1ccccc1Cl	.
CCOC(=O)NC(Nc1cc(C)on1)(C(F)(F)F)C(F)(F)F	.
COc1ccccc1C(=O)C1C(=O)NC23CCN(C)CC2C1c1cc(Cl)ccc1O3 (centres undefined)	-87
Cc1cccc(-c2ncc(CN3CCCC(Cn4ccnc4C)C3)cn2)c1 (centres undefined)	.
CNCC1CCC(c2cc(CN(C)C(=O)c3cccnc3N)n(C)n2)CC1 (centres undefined)	.
O=C(NCCc1csc(-c2cccc(F)c2)n1)c1ccccc1F	.
CC(C)N(C)Cc1ncn2c1CN(C(=O)c1cnccn1)CCC2	.
CCCOc1cc2c(cc1CN(C)Cc1cc(=O)[nH]c3ccccc13)OCO2	.
O=C(C1COCCO1)N1Cc2cnn(Cc3ccc(F)cc3)c2C1 (centres undefined)	.
Cc1ccc(-c2nc(CCNC(=O)C(=O)Nc3c(C)cccc3C)cs2)cc1	.
CCOC(=O)c1ccccc1NC(=O)c1nc(Nc2ccc(Cl)cc2)c2ccccc2n1	.
CC1=C(C(=O)NCc2ccc(Cl)cc2)C2(CCN(S(=O)(=O)c3cccs3)CC2)OC1=O	.
CCCCOc1cc(C(F)(F)F)nc2ccc(CSc3nc4ccccc4[nH]3)cc12	-86
CN(C)C(=O)n1c(C(=O)NCCc2ccccc2)cc2c1c1ccccc1n2C	.
CCS(=O)(=O)N1CCOC2CC(COc3ccccn3)CC21 (centres undefined)	.
O=C1CCc2cc(S(=O)(=O)NCCc3ccc(Cl)cc3)cc3c2N1CCC3	.
CCCc1cnc(-c2cccc3[nH]ccc23)nc1	.
C[C@H]1[C@H](OC(=O)CCC(=O)O)O[C@@H]2O[C@@]3(C)CC[C@H]4[C@H](C)CC[C@@H]1[C@@]24OO3	-80
Cc1ccc2c(c1)NC1(CCN(S(=O)(=O)c3cccc(Cl)c3)CC1)c1cccn1-2	.
CCC[C@H](Nc1nc(-c2ccc(NC(=O)NCC)c(OC)c2)ncc1C)c1cccnc1	-78
COC(=O)c1ccccc1NS(=O)(=O)c1cc2c3c(c1)CCN3C(=O)CC2	.
CCn1c(-c2cc(NC(=O)c3cccnc3)n[nH]2)cc2c(OC)cccc21	.
Cc1nn(C)cc1C(C)n1ccnc1-c1nn(C)c2cccc(Cl)c12 (centres undefined)	.
COC(=O)[C@@H]1Cc2c([nH]c3ccccc23)CN1C(=O)c1cc(C)nc(C)n1	-72
CC(C)NC(=O)Nc1ccc2c(c1)C(=O)N([C@@H](C)CO)C[C@@H](C)[C@H](CN(C)C(=O)C1CCCCC1)OCCCC[C@H](C)O2	.
SMILES	Tgondii IFNg
c1ccc2c(c1)CCN(C1CCN(Cc3cc4n(n3)CCNC4)CC1)C2	.
COc1ccc(N2CCN(C(=O)c3cncc(NS(=O)(=O)c4ccc(C)cc4)c3)CC2)cc1	.
COc1c(C)cc(-c2cncc(C(N)=O)c2)cc1C	.
COc1ccc(-c2nnc(-c3nc(Nc4cccc(OC)c4)c4ccccc4n3)o2)cc1	.
C[C@@H]1CCCCO[C@H](CN(C)C(=O)C2CCCCC2)[C@H](C)CN([C@H](C)CO)C(=O)c2cc(NS(=O)(=O)c3ccccc3)ccc2O1	-145
CCNC(=O)Cc1ccc(-c2ccc3c(c2)OCCO3)cc1	-74
Cc1cc(C)n(Cc2nc(-c3ccc(NC(=O)c4cccc(N(C)C)c4)cc3)oc2C)n1	.
O=C1NCC2(CCCN(C(=O)c3ccc(Oc4ccccc4)o3)C2)O1 (centres undefined)	.
CCCCN(C)C(=O)c1nc2c(s1)CCCN2c1ccc(C)nn1	.
CCS(=O)(=O)N1CCC2(CC1)COCCN(c1cccnc1)C2	.
Cc1cc(C(=O)N2CCn3c(Cn4cncn4)cnc3C2)c(C)o1	.
COCC(=O)N[C@H]1CN(Cc2scnc2C)C[C@H]2CCCO[C@H]21	-81
O=C1Cc2cc(Cl)ccc2N1	.
N#Cc1ccc(OCc2c(Cl)sc3ccc(Cl)cc23)cc1	.
COc1cccc(CNC(=O)c2cc3c(s2)CCN3C(=O)CN(C)C)c1	.
CCn1ccnc1CN1CCCC(c2cncc(-c3cccc(Cl)c3)n2)C1 (centres undefined)	-110
Cc1cc(C)n(CC(C)C(=O)NC(Cc2cccs2)c2nccs2)n1 (centres undefined)	.
COc1ccccc1-c1cc(NC(=O)c2nnn(-c3ccc(Cl)cc3)c2C)n(C)n1	-78
COc1ccccc1NC(=O)c1cncc(NS(=O)(=O)c2ccc(Br)cc2)c1	.
Cc1nn(-c2ccccc2)c(C)c1C(N)=O	.
Cc1cccc(N2CCN(CC(=O)N3CCCC(N(C)C)CC3)CC2)c1 (centres undefined)	.
COc1ccc(CNC(=O)Cn2c(=O)cc(-c3nc(C4CC4)no3)c3ccccc32)cc1	.
CCN1c2cc(C)ccc2-n2cccc2C12CCN(S(=O)(=O)c1ccc(OC)c(Cl)c1)CC2	-99.5
CC/C(=C(/CC)c1ccc(O)cc1)c1ccc(O)cc1	.
Cc1noc(C)c1C(=O)Nc1ccc(Cl)cc1	.
SMILES	Tgondii IFNg
CC(C)CN1CC2(CCN(C(=O)Cc3ccsc3)CC2)C2(CCN(C)C2=O)C1 (centres undefined)	.
Cc1cc2nc(C(=O)N3CCCC4(CC3)CNC(=O)O4)cc(C)n2n1 (centres undefined)	.
Cc1nc(C)c(C(=O)N2C[C@@H](c3ccccc3)[C@H](c3cc(C(F)F)n[nH]3)C2)o1	-80
Cc1cccc(-n2c(SCC(N)=O)nnc2-c2cccs2)c1C	.
FC(F)(F)c1cc(N2CCc3ccccc3C2)c2cccc(Cl)c2n1	.
CC(C)Nc1ncnc2c1cnn2-c1ccc(Cl)cc1	-73
Fc1ccc(-c2nnc(-c3nc(NCc4ccco4)c4ccccc4n3)o2)cc1	-86

Screening results as filed in PubChem.
